Source: ChEMBL document CHEMBL1201862, “PubChem BioAssay data set” (2004)
Among all 52,000 sequences or so, about 3,900 (7.5%) were called active. Rule as the data show it: active = GI50 up to about 1.1 µM and inactive = higher. A selection follows. Potency and affinity values are given separately.

system: RXF 393

Row | Substance | GI50 [µM]
1 | [Bis(aminomethyl)tetramethylenesilane]tetrachloropaltinum(IV), CHEMBL2146189 | 25.4
2 | [Bis(aminomethyl)pentamethylenesilane]tetrachloropaltinum(IV), CHEMBL2146204 | 7.35
3 | [Bis(aminomethyl)dimethylsilane]tetrachloroplatinum(IV), CHEMBL2146190 | 3.59
4 | [Bis(aminomethyl)dimethylsilane]dichloroplatinum (II), CHEMBL2146201 | 34.2
5 | [Bis(aminomethyl)pentamethylenesilane]dichloropaltinum(II), CHEMBL2146202 | 2.92
6 | cis-Bis[[(trimethylsilyl)methyl]amino]tetrachloroplatinum(IV), CHEMBL2146191 | 2.72
7 | [Bis(aminomethyl)tetramethylenesilane]dichloropaltinum(II), CHEMBL2146205 | 12.6
8 | [Bis(aminomethyl)diethylsilane]tetrachloroplatinum(IV), CHEMBL2146203 | 17.4
9 | CISPLATIN, CHEMBL11359 | 3.33
10 | mu-(1,7-nanodiamine-N,N')bis-(cis-aminedichloroplatimum (II)), CHEMBL2146215 | 15.4
